# Records with an inconclusive call do not appear. A number with no mark means an inactive call. The source made the active and inactive calls. Calls follow the shape of the dose curve; as a rule, active = well fitted activation curve with a large enough effect in the signal ratio in the repeat runs (not every such curve was filed as active); inconclusive = weak or mixed curves, or effect the other way; inactive = flat fitted curve, though single readings scatter; the % refers to the signal ratio.
# Molecular target: Estrogen receptor beta (Homo sapiens) (UniProt Q92731)
# Test: qHTS assay to identify small molecule agonists of the estrogen receptor beta (ER-beta) signaling pathway (AID 1259377)
# Conditions: ER-beta-UAS-bla HEK293T, beta-lactamase FRET ratio, 16 h; series mostly up to 92.4 µM; activation: at the top concentration
# Summary of the method: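 ER-beta-UAS-bla HEK293T (GripTite) cells carrying a UAS-driven beta-lactamase reporter, in medium with 2% charcoal-stripped FBS, were exposed to compounds for 16 hr at 37C; LiveBLAzer B/G FRET substrate was then added and fluorescence read after 2 hours at room temperature.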
# % is scaled to controls: 0 for no effect and ±100 for the full control effect; potency is read from the fitted curve at half-maximal effect.
# Estrogen receptor beta (Homo sapiens), sequence (Q92731 whole entry, looked up): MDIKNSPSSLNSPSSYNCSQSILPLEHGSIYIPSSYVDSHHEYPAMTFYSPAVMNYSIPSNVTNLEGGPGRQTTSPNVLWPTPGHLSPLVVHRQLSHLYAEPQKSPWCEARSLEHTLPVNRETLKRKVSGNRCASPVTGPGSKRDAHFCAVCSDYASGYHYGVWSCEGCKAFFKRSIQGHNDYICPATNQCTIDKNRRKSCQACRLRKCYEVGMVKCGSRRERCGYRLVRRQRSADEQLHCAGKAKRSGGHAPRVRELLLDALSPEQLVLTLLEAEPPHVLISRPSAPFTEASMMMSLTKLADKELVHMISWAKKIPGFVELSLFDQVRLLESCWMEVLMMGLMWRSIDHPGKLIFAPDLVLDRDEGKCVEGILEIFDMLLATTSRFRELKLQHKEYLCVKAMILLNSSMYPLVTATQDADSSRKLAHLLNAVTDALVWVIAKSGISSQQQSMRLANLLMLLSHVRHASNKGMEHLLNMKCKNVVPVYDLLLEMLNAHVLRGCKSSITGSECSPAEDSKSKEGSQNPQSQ
Structure (SMILES),activation,Potency
S=c1nccc[nH]1,9.3%,–
CCc1ccc(Br)cc1,-3.11%,–
O=C(O)Cc1ccc2c(c1)C(=O)c1ccccc1CO2,-0.139% [at 42.5 µM],–
Cc1cc(C(C)(C)C)c(O)c(C)c1Cn1c(=O)n(Cc2c(C)cc(C(C)(C)C)c(O)c2C)c(=O)n(Cc2c(C)cc(C(C)(C)C)c(O)c2C)c1=O,-0.426%,–
CC1(C)CC(O)CC(C)(C)N1,5.29%,–
O=C(c1ccc(O)c(O)c1)c1ccc(O)cc1O,–,1370 nM (active)
CC(C)(C)c1csc(-c2cc3cc(OCc4ccccc4CC(=O)O)ccc3o2)n1,-4.07%,–
CCCCOC(=O)CO,-0.358%,–
[Cl][Pt-2]([Cl])([Cl])[Cl],-3.42%,–
O=C(Nc1ccc2c(O)c(N=Nc3ccc(N=Nc4ccc(S(=O)(=O)O)cc4)cc3)c(S(=O)(=O)O)cc2c1)c1ccccc1,-2.48%,–
COC(=O)c1ccccc1OC,-2.53%,–
Cc1c(C)c([N+](=O)[O-])c(C(C)(C)C)c([N+](=O)[O-])c1C,4.94%,–
CCO[Si](OCC)(OCC)OCC,-0.526%,–
CCCCN(CCCC)CC(O)c1cc(Cl)cc2c1-c1ccc(Cl)cc1/C2=C/c1ccc(Cl)cc1 (stereo not given),-0.917% [at 42.5 µM],–
C[Si](Cl)(c1ccccc1)c1ccccc1,1.07%,–
